Experimental data published in PubChem BioAssay (NCATS).
Results filed as inconclusive are left out. Calls of active or inactive are those of the source. Calls follow the shape of the dose curve; as a rule, active = well fitted curve in the direction sought with a large enough effect; inconclusive = small, poorly fitted or top-dose-only effect, or another doubt; inactive = no such curve, though single readings can be large; an effect the other way counts as inactive or inconclusive.

What was measured:
[1] = Primary redox qHTS assay for identification of artifact compounds. (AID 1845223)
Procedure, shortened: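 Amplex Red (25 uM) and HRP (250 mU/mL) in HBSS, with compounds for 15 min, then 250 uM DTT for 30 min, room temperature, dark. Fluorescence 525/598 nm read; normalized to DMSO and 10 uM DA3003; Hill fit.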

[2] = Quantitative High-Throughput drug screen in 47 multiple myeloma cell lines against the NCATS MIPE library collection: FR4_PLB cell viability assay (AID 1918924; also: potency is read from the fitted curve at half-maximal effect; nearly all actives have a fitted effect of over 35% in size)
Procedure, shortened: (§1)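 Myeloma cell lines, 500 cells per well, exposed to MIPE 4.0 library compounds for 48 h at 37C, 5% CO2. Viability from ATP by CellTiter-Glo luminescence; normalised to DMSO (100%) and media-only (0%) wells.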

[3] = Quantitative High-Throughput drug screen in 47 multiple myeloma cell lines against the NCATS MIPE library collection: Delta47_JCRB cell viability assay (AID 1918925; also: potency is read from the fitted curve at half-maximal effect; nearly all actives have a fitted effect of over 45% in size)
Procedure, shortened: (§2)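 CellTiter-Glo ATP luminescence gave viability after 48 h compound treatment at 37C of 500 multiple myeloma cells per well. Normalisation used DMSO-only wells as 100% and media-only wells as 0% viability; primary qHTS of approved and investigational drugs.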

[4] = Quantitative High-Throughput drug screen in 47 multiple myeloma cell lines against the NCATS MIPE library collection: EJM_DSMZ cell viability assay (AID 1918926; also: nearly all actives have a fitted effect of over 30% in size; also: potency is read from the fitted curve at half-maximal effect)
Procedure, shortened: as §2

[5] = Quantitative High-Throughput drug screen in 47 multiple myeloma cell lines against the NCATS MIPE library collection: AMO1_DSMZ cell viability assay (AID 1918927; also: nearly all actives have a fitted effect of over 30% in size; also: potency is read from the fitted curve at half-maximal effect)
Procedure, shortened: as §2

[6] = Quantitative High-Throughput drug screen in 47 multiple myeloma cell lines against the NCATS MIPE library collection: ARD_JJKsccE7 cell viability assay (AID 1918929; also: potency is read from the fitted curve at half-maximal effect)
Procedure, shortened: as §2

[7] = Quantitative High-Throughput drug screen in 47 multiple myeloma cell lines against the NCATS MIPE library collection: Karpas620_DSMZ cell viability assay (AID 1918959); also: nearly all actives have a fitted effect of over 30% in size; also: potency is read from the fitted curve at half-maximal effect
Procedure, shortened: as §1

[8] = Quantitative High-Throughput drug screen in 47 multiple myeloma cell lines against the NCATS MIPE library collection: KMM1_JCRB cell viability assay (AID 1918960); also: nearly all actives have a fitted effect of over 30% in size; also: potency is read from the fitted curve at half-maximal effect
Procedure, shortened: (§3)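 Here, 48 h treatment with MIPE 4.0 agents at 37 °C preceded an ATP luminescence read. Plating density was 500 cells per well.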

[9] = Quantitative High-Throughput drug screen in 47 multiple myeloma cell lines against the NCATS MIPE library collection: Karpas417_ECACC cell viability assay (AID 1918961); conditions: Karpas417 myeloma viability, CellTiter-Glo ATP luminescence, 48 h; viability (% of DMSO): at 45.8 µM (top of the series); also: potency is read from the fitted curve at half-maximal effect
Procedure, shortened: as §1

[10] = Quantitative High-Throughput drug screen in 47 multiple myeloma cell lines against the NCATS MIPE library collection: JIM3_ECACC cell viability assay (AID 1918963; also: potency is read from the fitted curve at half-maximal effect; nearly all actives have a fitted effect of over 35% in size)
Procedure, shortened: as §1

[11] = Quantitative High-Throughput drug screen in 47 multiple myeloma cell lines against the NCATS MIPE library collection: JIM1_ECACC cell viability assay (AID 1918964; also: potency is read from the fitted curve at half-maximal effect)
Procedure, shortened: as §2

[12] = Quantitative High-Throughput drug screen in 47 multiple myeloma cell lines against the NCATS MIPE library collection: INA6_PLB cell viability assay (AID 1918965; also: potency is read from the fitted curve at half-maximal effect; nearly all actives have a fitted effect of over 55% in size)
Procedure, shortened: as §1

[13] = Quantitative High-Throughput drug screen in 47 multiple myeloma cell lines against the NCATS MIPE library collection: JJN3_DSMZ cell viability assay (AID 1918966; also: nearly all actives have a fitted effect of over 50% in size; also: potency is read from the fitted curve at half-maximal effect)
Procedure, shortened: as §2

[14] = Quantitative High-Throughput drug screen in 47 multiple myeloma cell lines against the NCATS MIPE library collection: H1112_PLB cell viability assay (AID 1918967; also: nearly all actives have a fitted effect of over 30% in size; also: potency is read from the fitted curve at half-maximal effect)
Procedure, shortened: as §2

[15] = Quantitative High-Throughput drug screen in 47 multiple myeloma cell lines against the NCATS MIPE library collection: Karpas25_ECACC cell viability assay (AID 1918968; also: potency is read from the fitted curve at half-maximal effect; nearly all actives have a fitted effect of over 35% in size)
Procedure, shortened: as §2

[16] = Quantitative High-Throughput drug screen in 47 multiple myeloma cell lines against the NCATS MIPE library collection: KMS27_JCRB cell viability assay (AID 1918970); also: nearly all actives have a fitted effect of over 30% in size; also: potency is read from the fitted curve at half-maximal effect
Procedure, shortened: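 Viability inhibition screen, 48 h compound exposure, luminescent ATP read-out.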

[17] = Quantitative High-Throughput drug screen in 47 multiple myeloma cell lines against the NCATS MIPE library collection: KMS12PE_JCRB cell viability assay (AID 1918972); also: nearly all actives have a fitted effect of over 30% in size; also: potency is read from the fitted curve at half-maximal effect
Procedure, shortened: as §1

[18] = Quantitative High-Throughput drug screen in 47 multiple myeloma cell lines against the NCATS MIPE library collection: ARP1_JJKsccF8 cell viability assay (AID 1918928; also: potency is read from the fitted curve at half-maximal effect; nearly all actives have a fitted effect of over 40% in size)
Procedure, shortened: as §3

[19] = Quantitative High-Throughput drug screen in 47 multiple myeloma cell lines against the NCATS MIPE library collection: KMS12BM_JCRB cell viability assay (AID 1918971); also: potency is read from the fitted curve at half-maximal effect; nearly all actives have a fitted effect of over 35% in size
Procedure, shortened: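 Inhibition of cell viability is measured here. Each line was plated at 500 cells per well, treated with MIPE 4.0 drugs, kept 48 hours at 37C, then assayed for ATP content by CellTiter-Glo luminescence.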

[20] = Quantitative High-Throughput drug screen in 47 multiple myeloma cell lines against the NCATS MIPE library collection: KHM11_PLB cell viability assay (AID 1918962)
Procedure, shortened: as §1

Measured: Potency

COc1cc2c(Oc3ccc(NC(=O)C4(C(=O)Nc5ccc(F)cc5)CC4)cc3F)ccnc2cc1OCCCN1CCOCC1
active: [2] 14800 nM | [3] 418 nM | [4] 18700 nM | [5] 5260 nM | [6] 2640 nM | [7] 6620 nM | [8] 2960 nM | [9] 2350 nM | [10] 11800 nM | [11] 1660 nM | [12] 7430 nM | [13] 16600 nM | [14] 16600 nM | [15] 935 nM | [16] 9350 nM | [17] 3720 nM
inactive: [1]

Cc1cc(Nc2cc(CN3CCOCC3)c3nc(C)c(Cc4ccc(Cl)cc4F)n3n2)n[nH]1
inactive: [1]
active: [2] 7430 nM | [3] 10500 nM | [4] 16600 nM | [5] 526 nM | [18] 13200 nM | [10] 4690 nM | [11] 418 nM | [12] 2350 nM | [14] 23500 nM | [19] 5260 nM

COc1cc(C)c(Sc2cnc(NC(=O)c3ccc(CNC(C)C(C)C)cc3)s2)cc1C(=O)N1CCN(C(C)=O)CC1 (centres undefined)
active: [2] 14800 nM | [3] 2350 nM | [4] 16600 nM | [18] 16600 nM | [10] 4180 nM | [12] 18700 nM | [13] 16600 nM | [14] 14800 nM | [15] 4690 nM | [19] 14800 nM
inactive: [1] | [5] | [7] | [8] | [11] | [16] | [17]

CN1CCN(Cc2ccc(NC(=O)Nc3ccc(Oc4cc(NC(=O)C5CC5)ncn4)cc3)cc2C(F)(F)F)CC1
active: [2] 296 nM | [3] 148 nM | [4] 332 nM | [18] 372 nM | [20] 132 nM | [10] 148 nM | [12] 132 nM | [13] 264 nM | [14] 148 nM | [15] 118 nM | [19] 469 nM
inactive: [1] | [6] | [7] | [8] | [9] | [17]

O=C(O)C1(Cc2cccc(Nc3nccs3)n2)CCC(Oc2cccc(Cl)c2F)CC1 (centres undefined)
inactive: [1] | [4] | [13] | [14]
active: [2] 418 nM | [3] 166 nM | [5] 235 nM | [18] 590 nM | [7] 74.3 nM | [10] 935 nM | [12] 235 nM | [19] 1320 nM
